Pf apPOL inh – Pf-apPOL DNA polymerase inhibition | Recombinant Pf-apPOL, molecular beacon fluorescence, 1.5 h | inhibition, % at 10 µM | hit rate 0.25% among 210,000
mHTT CaM bind – disrupts binding of mutant huntingtin to calmodulin | P42858 | AlphaScreen His-mHTT/GST-CaM binding, luminescence | inhibition, % at 15 µM | hit rate 3.6% among 190,000
Target sequence (P42858 whole entry, looked up, change not shown): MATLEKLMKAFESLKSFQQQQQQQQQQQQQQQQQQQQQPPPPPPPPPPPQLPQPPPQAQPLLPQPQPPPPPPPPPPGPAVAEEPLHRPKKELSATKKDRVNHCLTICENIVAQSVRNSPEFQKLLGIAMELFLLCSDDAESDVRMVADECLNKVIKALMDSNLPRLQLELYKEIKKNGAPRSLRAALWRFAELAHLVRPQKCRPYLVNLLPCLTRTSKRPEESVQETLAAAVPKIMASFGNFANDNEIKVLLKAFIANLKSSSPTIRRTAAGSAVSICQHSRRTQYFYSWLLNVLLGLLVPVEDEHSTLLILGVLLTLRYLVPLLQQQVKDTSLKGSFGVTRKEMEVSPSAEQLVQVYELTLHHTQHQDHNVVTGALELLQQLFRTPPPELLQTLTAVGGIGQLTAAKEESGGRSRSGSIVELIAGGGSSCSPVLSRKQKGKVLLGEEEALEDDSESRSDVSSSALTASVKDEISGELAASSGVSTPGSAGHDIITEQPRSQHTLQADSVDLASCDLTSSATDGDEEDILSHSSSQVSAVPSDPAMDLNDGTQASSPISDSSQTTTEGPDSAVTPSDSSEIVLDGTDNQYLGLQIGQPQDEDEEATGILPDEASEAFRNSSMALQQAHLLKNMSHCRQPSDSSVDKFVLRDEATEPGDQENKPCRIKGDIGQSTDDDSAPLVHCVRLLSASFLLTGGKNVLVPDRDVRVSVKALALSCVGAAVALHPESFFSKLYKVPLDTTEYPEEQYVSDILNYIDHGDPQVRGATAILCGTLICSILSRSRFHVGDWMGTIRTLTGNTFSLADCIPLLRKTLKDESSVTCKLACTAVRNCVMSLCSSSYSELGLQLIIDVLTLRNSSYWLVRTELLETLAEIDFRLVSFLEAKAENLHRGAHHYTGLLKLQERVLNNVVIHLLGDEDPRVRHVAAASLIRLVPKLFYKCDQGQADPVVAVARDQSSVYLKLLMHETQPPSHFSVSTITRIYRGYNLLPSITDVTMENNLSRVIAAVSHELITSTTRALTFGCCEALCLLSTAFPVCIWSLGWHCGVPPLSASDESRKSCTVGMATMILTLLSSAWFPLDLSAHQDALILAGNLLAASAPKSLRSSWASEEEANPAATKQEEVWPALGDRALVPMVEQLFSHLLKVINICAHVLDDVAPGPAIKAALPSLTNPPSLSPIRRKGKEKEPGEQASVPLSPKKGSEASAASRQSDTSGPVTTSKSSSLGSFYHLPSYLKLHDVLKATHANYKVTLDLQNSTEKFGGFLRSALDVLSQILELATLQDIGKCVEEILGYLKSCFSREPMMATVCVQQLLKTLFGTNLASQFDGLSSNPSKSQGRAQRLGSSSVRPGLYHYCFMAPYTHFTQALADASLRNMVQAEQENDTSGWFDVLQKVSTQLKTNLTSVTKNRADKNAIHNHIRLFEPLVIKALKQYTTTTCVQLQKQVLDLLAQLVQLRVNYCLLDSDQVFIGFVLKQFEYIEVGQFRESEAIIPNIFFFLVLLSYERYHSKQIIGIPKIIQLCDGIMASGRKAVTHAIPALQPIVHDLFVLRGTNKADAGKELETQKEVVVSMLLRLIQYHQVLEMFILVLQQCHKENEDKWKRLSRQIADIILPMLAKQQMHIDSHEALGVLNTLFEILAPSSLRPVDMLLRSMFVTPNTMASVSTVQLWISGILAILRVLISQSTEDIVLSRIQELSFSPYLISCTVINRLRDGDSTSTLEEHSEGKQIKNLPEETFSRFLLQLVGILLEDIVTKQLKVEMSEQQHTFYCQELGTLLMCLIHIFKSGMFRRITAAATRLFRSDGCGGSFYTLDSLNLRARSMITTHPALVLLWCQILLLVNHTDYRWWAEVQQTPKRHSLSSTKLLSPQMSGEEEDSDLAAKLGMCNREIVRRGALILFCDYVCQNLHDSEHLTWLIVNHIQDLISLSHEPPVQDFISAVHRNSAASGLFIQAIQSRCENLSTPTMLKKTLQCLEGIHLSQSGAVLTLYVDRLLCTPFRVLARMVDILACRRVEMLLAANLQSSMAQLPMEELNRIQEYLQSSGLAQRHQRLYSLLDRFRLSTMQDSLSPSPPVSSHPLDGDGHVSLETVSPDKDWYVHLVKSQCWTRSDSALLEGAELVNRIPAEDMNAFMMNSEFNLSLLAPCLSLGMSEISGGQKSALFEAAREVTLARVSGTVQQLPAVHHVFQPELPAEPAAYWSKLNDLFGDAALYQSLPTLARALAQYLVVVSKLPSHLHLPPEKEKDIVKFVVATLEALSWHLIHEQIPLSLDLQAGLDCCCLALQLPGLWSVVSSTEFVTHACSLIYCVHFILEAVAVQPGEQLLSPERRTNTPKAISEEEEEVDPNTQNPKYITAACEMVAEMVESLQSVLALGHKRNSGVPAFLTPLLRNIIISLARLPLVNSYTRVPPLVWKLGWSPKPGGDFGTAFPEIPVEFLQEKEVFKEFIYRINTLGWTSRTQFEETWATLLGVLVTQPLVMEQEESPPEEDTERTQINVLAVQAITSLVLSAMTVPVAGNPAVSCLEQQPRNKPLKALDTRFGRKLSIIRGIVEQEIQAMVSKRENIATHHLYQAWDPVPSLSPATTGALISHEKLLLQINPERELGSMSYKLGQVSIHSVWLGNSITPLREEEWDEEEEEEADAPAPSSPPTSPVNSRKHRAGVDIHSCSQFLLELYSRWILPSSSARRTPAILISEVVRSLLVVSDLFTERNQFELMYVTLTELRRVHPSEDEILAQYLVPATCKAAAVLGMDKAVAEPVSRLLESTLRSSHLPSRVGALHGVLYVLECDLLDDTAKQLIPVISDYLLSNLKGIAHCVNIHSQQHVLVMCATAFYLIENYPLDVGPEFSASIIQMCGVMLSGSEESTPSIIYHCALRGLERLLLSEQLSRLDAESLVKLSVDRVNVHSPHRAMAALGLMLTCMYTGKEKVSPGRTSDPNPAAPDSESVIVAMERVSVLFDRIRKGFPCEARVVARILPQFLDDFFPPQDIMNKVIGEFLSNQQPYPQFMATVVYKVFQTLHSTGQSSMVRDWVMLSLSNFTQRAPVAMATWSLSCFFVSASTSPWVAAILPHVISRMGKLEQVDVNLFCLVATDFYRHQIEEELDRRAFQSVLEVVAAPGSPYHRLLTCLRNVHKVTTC
Of the large screens only hits and unclear results are named; the others gave an inactive call; ! = repeats disagree. Only some compounds are listed: those with a hit (about 3.6% of all), similar ones and a draw of the others. Rule as the data show it: active = inhibition above about 50%; inactive = the rest.

CC1(C)CC(=O)c2c(CC3CC(=O)NC(=O)C3)noc2C1	none
CCOC1=NN(c2ccc([N+](=O)[O-])cc2)C(=O)/C1=C/c1ccccc1OC	none
CC(=O)Oc1ccc2c(c1)Oc1cc(OC(C)=O)ccc1C21OC(=O)c2ccccc21	mHTT CaM bind 87
CCC(=O)Nc1cccnc1-c1ccc(C(=O)Nc2cccc(OC)c2)cc1	none
O=C1OC(c2ccc(F)cc2)=N/C1=C\c1ccccc1	none
Cc1sc(C(=O)N2CCCC2)c2ncnc(NCc3ccc(F)c(Cl)c3)c12	mHTT CaM bind 99.9
Cc1ccc(N2C(=O)CC(N3CCc4ccccc4C3)C2=O)cc1C (configuration not stated)	none
CCc1ccccc1NC(=O)CN(c1cc(Cl)ccc1C)S(C)(=O)=O	none
Cc1cc(C)c(C#N)c(OC(=O)c2cccs2)n1	none (no result: mHTT CaM bind)
CCOc1cc2c(c([N+](=O)[O-])c1)NC(c1ccc(Br)cc1)C1CC=CC21 (configuration not stated)	none
Cc1ccc(-c2[nH]ncc2CN2CCCC2c2cc(C(C)C)no2)cc1 (configuration not stated)	none
CCn1ccc2oc(C)c(C(=O)N3CCN(c4cc(C)ccc4C)CC3)c2c1=O	mHTT CaM bind 85
COc1ccc2cc3cc(C(=O)N4CCC5(CC4)OCCO5)oc3nc2c1	none
COc1ccccc1C=CC=C1Oc2cc(OC(=O)c3ccco3)ccc2C1=O	none
Cn1c(=O)nc(-c2ccccc2)c2cc([N+](=O)[O-])ccc21	none
Fc1ccc(-c2noc(-c3ncn4c3COC(c3ccccc3Cl)C4)n2)cc1 (configuration not stated)	none
Cc1cccc(N2CCN(C(=O)c3sc(Nc4ccc(F)cn4)nc3C)CC2)c1	mHTT CaM bind 85.0
Cc1ccc(C(=O)Sc2n[nH]c(=O)[nH]c2=O)cc1	mHTT CaM bind 98.0
CC1(C)CC(=O)C2=C(C1)OC(N)=C(C#N)C2c1cn(-c2ccccc2)nc1-c1ccc(Cl)cc1 (configuration not stated)	mHTT CaM bind 100.2
O=C(Cc1ccccc1)NC(c1ccccc1)c1ccc2cccnc2c1O (configuration not stated)	mHTT CaM bind 100
Cc1cc(C)c(N2C(=O)NC(=O)/C(=C\c3ccc([N+](=O)[O-])o3)C2=O)c(C)c1	mHTT CaM bind 60.0
Cc1cccn2c(=O)c(C=NC(C)c3ccccc3)c(NC(C)c3ccccc3)nc12 (configuration not stated)	none
O=C(Nc1ncc2c(n1)CC(c1ccc(Cl)cc1)CC2=O)c1ccccc1 (configuration not stated)	none
COc1ccccc1NC(=O)Nc1ccc(Cl)c(Cl)c1	none
CCOC1(C)OC2CCC(CC)OC2O1 (configuration not stated)	none (no result: Pf apPOL inh)
COc1ccc(C2=NC(c3ccc(OC)c(OC)c3)NC(c3ccccc3O)C2)cc1 (configuration not stated)	mHTT CaM bind 53.0
O=C(c1c[nH]c2ccccc12)N1CCC2(CC1)NC(=O)N(Cc1ccc(Cl)cc1)C2=O	mHTT CaM bind 89.7
Cc1ccsc1C1C(C#N)=C(N)SC(N)=C1C#N	none
O=C(Nc1ccc(Cl)c(-c2nc3ccccc3[nH]2)c1)c1ccc(Br)o1	none
CN(C)c1ccc(C(=O)N2CCC(c3cnn(-c4ccc(F)cc4)c3)CC2)cc1	none
COc1ccccc1C1CC(c2ccc(Br)cc2)Nc2nc(N)nn21 (configuration not stated)	none
O=C1OC(c2ccccc2Cl)=N/C1=C\c1cc(Br)cs1	none
COc1ccc(Nc2nc(NN)nc(OCC(F)(F)F)n2)cc1	mHTT CaM bind 92 (no result: Pf apPOL inh)
O=C(c1cccs1)N1CCC(CCOc2ccccc2F)CC1	none
Cc1ccc(S(=O)(=O)N2CCN(c3nc(-c4cccs4)cs3)CC2)cc1	none
COc1cccc(CNC(=O)c2cc3cn(C4CC4)cc3s2)c1	mHTT CaM bind 57.4
O=C(NCCSc1c[nH]c2ccccc12)c1ccc(Cl)cc1	none
O=C(c1cc2cn(C3CCCC3)cc2s1)N1CCSCC1	none
O=C1CSC(c2cn(-c3ccccc3)nc2-c2ccccc2)N1Cc1cccnc1 (configuration not stated)	none
O=[N+]([O-])c1ccc2nc(SCc3ccccc3F)sc2c1	none
COc1cccc(OCCOc2ccc(Cl)cc2/C=C2\C(=O)NN(c3ccccc3)C2=O)c1	none
COc1cccc(-c2oncc2CN2CCN(c3ccccc3)CC2)c1	none
CC(C)C1N=C(c2ccc3c(c2)OCO3)CC(c2cc(Cl)ccc2O)N1 (configuration not stated)	mHTT CaM bind 67.0
CC(=O)N1CCc2ccccc2C1C(=O)N1CCN(c2cccc(Cl)c2)CC1 (configuration not stated)	mHTT CaM bind 78
Cc1ccc(-n2nnc(C(=O)O)c2C)c(F)c1	none
O=C1NC(c2cccc(F)c2)Nc2sc3c(c21)CCC3 (configuration not stated)	none
Cc1noc(C2(NC(=O)C3CCC3)CCCCC2)n1	none
CCN1C(=O)Cc2cc(C(=O)NC3CCCCCC3)ccc21	none
CCCn1cc2c3c(cccc31)CN(C(=O)NCCCOC)CC2	none
O=C(CNC1=NCCC1)c1ccc(Br)cc1	none
CC1CCN(CCNc2ccc(-c3nc(-c4ccc(F)cc4)no3)cn2)CC1	mHTT CaM bind 51
CC(=O)c1c(C(C)=O)c(C)n(Cc2ccc(Cl)cc2)c1C	mHTT CaM bind 53
Cn1c(SCC(=O)Nc2ccccc2Oc2ccccc2)nc2ccccc2c1=O	none
Cn1c(SCC(=O)c2ccc(O)cc2)nnc1-c1ccco1	none
CCCCC(=O)NC(c1ccccc1Cl)c1ccc2cccnc2c1O (configuration not stated)	mHTT CaM bind 99
O=C(CSc1nnc(-c2ccco2)c(-c2ccco2)n1)N1CCc2ccccc2C1	mHTT CaM bind 93
CC(=O)Nc1ccc(NC(=O)CCC2CCCCC2)cc1	none
COc1ccccc1C/C(N)=N/OC(=O)c1ccc(OC)c(OC)c1	none
O=[N+]([O-])c1ccc(Sc2ccsc2)c([N+](=O)[O-])c1	mHTT CaM bind 69 (no result: Pf apPOL inh)
CC(C)N1C(=O)C(C)(C(=O)Nc2cccc(Cl)c2)Oc2cccnc21 (configuration not stated)	none
COc1cc([N+](=O)[O-])cc2c1NC(c1ccccc1Cl)C1CC=CC21 (configuration not stated)	none
Cc1cccc(CN2C(=O)CCc3c(C)nc(-c4ccncc4)nc32)c1	none
Cc1ccc(C2C(CN3CCOCC3)=C(c3ccccc3)Oc3ccccc32)cc1 (configuration not stated)	none
Cc1cc(O)c(CN2CCOCC2)c2c1C(=O)C(=Cc1cc3cc(Br)ccc3o1)O2	none
Fc1ccc(-c2cc3n(c2)CCn2cccc2-3)c(F)c1	mHTT CaM bind 100
Cc1sc(-c2ccn[nH]2)cc1NC(=O)c1cccc(N(C)C)c1	mHTT CaM bind 87
CC(=O)Oc1ccc(C(=O)Nc2cc(Cl)ccc2OC(C)=O)cc1	mHTT CaM bind 69
COc1ccc(S(=O)(=O)Nc2ccc(S(=O)(=O)Nc3cc(C)ccc3C)cc2)cc1OC	none
Cc1nc(S(=O)(=O)NCc2cc(F)cc3c2OCOC3)cn1C	none (no result: mHTT CaM bind)
COc1ccccc1N1CCN(C(=O)c2ccccc2F)CC1	none
N#CC(CCC(=O)O)(CCC(=O)O)S(=O)(=O)c1ccccc1	none (no result: mHTT CaM bind)
CCN(CC)c1ccc(NC(=O)COc2ccccc2OC)cc1	mHTT CaM bind 56
